Assay results from PubChem BioAssay (Tox21).
Values joined by “and” are separate entries in the source; they are usually repeats but may differ in a detail not shown here. Identical values can stand only once. Inconclusive results are not listed. The source holds several records for some structures; these can differ, active in one and inactive in another. Active and inactive are the calls of the source. Unless noted, calls follow the shape of the dose curve; as a rule, active = well fitted curve in the direction sought with a large enough effect in the repeat runs; inconclusive = weak or mixed curves; inactive = no such curve, though single readings can be large; an effect the other way counts as inactive or inconclusive.

Key:
[1] = molecular target: Thyrotropin-releasing hormone receptor (Homo sapiens) (UniProt P34981); assay: qHTS assay to identify small molecule agonists of the thyrotropin-releasing hormone receptor (TRHR) signaling pathway (AID 1346891; calls by dose curve;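 also: HEK293 cells expressing TRHR with calcium dye readout; series mostly up to about 58 µM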)
In short: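 Overnight-plated (18 h, 37 °C, 5% CO2) TRHR-Hek293 cells; 2 h calcium dye at 37 °C; compound in DMSO; 3-min kinetic fluorescence read.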

[2] = Human pregnane X receptor (PXR) small molecule agonists, qHTS cell viability counter screen (AID 1346977); also: nearly all actives have a fitted effect of over 50% in size; also: potency is read from the fitted curve at half-maximal effect
In short: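 After a 5hr pre-incubation, PXR-Luc HepG2 cells received compounds plus positive control in DMSO and were kept 24hr at 37C. Cell viability was quantified by fluorescence from CellTiter-Fluor added for the final hour.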

[3] = Caspase-3/7 induction in HepG2 cells by small molecules, qHTS assay (AID 1346978); also: nearly all actives have a fitted effect of over 15% in size; also: potency is read from the fitted curve at half-maximal effect
In short: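 Wild-type HepG2 cells, 2,000/well, settled 5 hr at 37 C and 5% CO2, then compound-treated for 17 hr; caspase-3/7 activity read by luminescent Caspase-Glo 3/7 after 30 min at room temperature.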

[4] = Caspase-3/7 induction in CHO-K1 cells by small molecules, qHTS cell viability counter screen (AID 1346979); also: nearly all actives have a fitted effect of over 35% in size; also: potency is read from the fitted curve at half-maximal effect
In short: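 Multiplexed with Caspase-Glo 3/7 in CHO-K1 cells, this counter screen added CellTiter-Fluor after 16hr of compound exposure and recorded fluorescence 1hr later.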

[5] = Caspase-3/7 induction in CHO-K1 cells by small molecules, qHTS assay (AID 1346980); also: nearly all actives have a fitted effect of over 15% in size
In short: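 Wild-type CHO-K1 cells exposed to compounds for 17hr at 37 C, 5% CO2. Caspase-3/7 activity then measured by Caspase-Glo 3/7 luminescence after 30min at room temperature.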

[6] = Caspase-3/7 induction in HepG2 cells by small molecules, qHTS cell viability counter screen (AID 1346981); also: nearly all actives have a fitted effect of over 30% in size; also: potency is read from the fitted curve at half-maximal effect
In short: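 CellTiter-Fluor fluorescence measured viability in the same wells used for Caspase-Glo 3/7. HepG2 (wild type) at 2,000 cells/well were pre-incubated 5 hr, dosed, and given reagent at 16 hr, with 1 hr further at 37C.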

[7] = molecular target: Nuclear receptor subfamily 1 group I member 2 (Homo sapiens) (UniProt O75469); assay: Human pregnane X receptor (PXR) small molecule agonists, qHTS assay (AID 1346982); also: nearly all actives have a fitted effect of over 35% in size; also: potency is read from the fitted curve at half-maximal effect
In short: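 Agonist mode: luminescence from ONE-Glo after 24 h compound exposure at 37C in HepG2 cells carrying hPXR-responsive CYP3A4 luciferase, plated in charcoal-stripped serum medium 5 h beforehand.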

[8] = molecular target: Nuclear receptor subfamily 1 group I member 2 (Rattus norvegicus) (UniProt Q9R1A7); assay: Rat pregnane X receptor (rPXR) activation by small molecules, qHTS assay (AID 1346983); conditions: rPXR luciferase reporter cells, One-Glo luminescence, 24 h; stronger effect = higher value; also: nearly all actives have a fitted effect of over 20% in size
In short: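 Cell-based rPXR activation assay: rPXR cells, 2,000 per well, rested 5hr at 37 C, then exposed to compounds in DMSO for 24 hr at 37 C. Luciferase activity read by One-Glo luminescence after 30 min at room temperature.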

[9] = molecular target: Nuclear receptor subfamily 1 group I member 2 (Homo sapiens) (UniProt O75469); assay: CYP3A4 induction through human pregnane X receptor (PXR) by small molecules, qHTS assay (AID 1346984); also: nearly all actives have a fitted effect of over 40% in size
In short: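 Read-out is luminescence after One-Glo addition, following a 3 hr, 37C incubation with Luciferin-IPA CYP3A4 substrate (3uM final). Before that, compounds were on DPX-2 cells (HepG2 co-transfected with PXR element plus CYP3A4-promoter luciferase) for 24 hr at 37C.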

[10] = molecular target: Nuclear receptor subfamily 1 group I member 2 (Homo sapiens) (UniProt O75469); assay: Human pregnane X receptor (PXR) activation by small molecules, qHTS assay (AID 1346985); also: nearly all actives have a fitted effect of over 40% in size
In short: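 DPX-2 cells (HepG2 co-transfected with a PXR response element and a CYP3A4-promoter luciferase construct) were seeded at 2,000 per well, rested 5 hr at 37C, then exposed to DMSO-dissolved compounds for 24 hr. Activation was read as luciferase luminescence.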
% is scaled to controls: 0 for no effect and ±100 for the full control effect.

Sequence of Nuclear receptor subfamily 1 group I member 2 (Rattus norvegicus) (Q9R1A7 whole entry, looked up): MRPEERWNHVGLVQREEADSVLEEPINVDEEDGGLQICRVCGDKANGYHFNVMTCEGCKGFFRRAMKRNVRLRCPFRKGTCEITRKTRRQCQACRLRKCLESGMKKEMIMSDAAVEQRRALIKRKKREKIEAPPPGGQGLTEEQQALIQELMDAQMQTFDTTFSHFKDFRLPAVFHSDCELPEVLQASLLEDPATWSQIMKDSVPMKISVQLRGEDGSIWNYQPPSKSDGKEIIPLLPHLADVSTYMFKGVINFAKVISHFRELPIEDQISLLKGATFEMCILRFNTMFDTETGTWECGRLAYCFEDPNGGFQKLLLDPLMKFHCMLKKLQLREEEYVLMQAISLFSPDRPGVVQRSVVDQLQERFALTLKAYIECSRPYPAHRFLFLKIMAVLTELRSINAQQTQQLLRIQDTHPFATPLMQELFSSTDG
Sequence of Thyrotropin-releasing hormone receptor (Homo sapiens) (P34981 whole entry, looked up): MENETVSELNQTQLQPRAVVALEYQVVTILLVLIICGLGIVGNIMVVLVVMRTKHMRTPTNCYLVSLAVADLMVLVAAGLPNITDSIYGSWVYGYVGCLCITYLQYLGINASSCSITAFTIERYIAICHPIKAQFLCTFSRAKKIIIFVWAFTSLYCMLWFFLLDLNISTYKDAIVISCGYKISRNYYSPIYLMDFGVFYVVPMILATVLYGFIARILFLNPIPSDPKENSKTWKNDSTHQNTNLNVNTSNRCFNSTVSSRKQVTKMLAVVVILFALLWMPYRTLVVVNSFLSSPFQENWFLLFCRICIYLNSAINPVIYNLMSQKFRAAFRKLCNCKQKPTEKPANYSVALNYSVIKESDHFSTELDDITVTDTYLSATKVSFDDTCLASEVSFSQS
Sequence of Nuclear receptor subfamily 1 group I member 2 (Homo sapiens) (O75469 whole entry, looked up): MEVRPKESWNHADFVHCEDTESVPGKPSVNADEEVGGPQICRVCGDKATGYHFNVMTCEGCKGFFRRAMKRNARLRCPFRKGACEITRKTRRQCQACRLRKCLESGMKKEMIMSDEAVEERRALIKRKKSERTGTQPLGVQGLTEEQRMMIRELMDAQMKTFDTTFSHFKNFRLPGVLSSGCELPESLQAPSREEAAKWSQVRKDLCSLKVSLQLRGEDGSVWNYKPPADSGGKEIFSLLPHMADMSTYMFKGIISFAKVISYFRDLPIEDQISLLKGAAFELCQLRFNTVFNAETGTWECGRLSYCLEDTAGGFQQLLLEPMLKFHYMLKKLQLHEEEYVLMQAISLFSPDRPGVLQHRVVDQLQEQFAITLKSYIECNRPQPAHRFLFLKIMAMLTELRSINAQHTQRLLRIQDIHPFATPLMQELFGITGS

CCCCNC(=O)n1c(NC(=O)OC)nc2ccccc21
6.08 µM (active) and inactive: Potency [3]
active: Potency [4] 30.6 µM | Potency [7] 60.8 µM
inactive: Potency [1] | Potency [2] | Potency [5] | Potency [6]

c1ccc(N=Nc2ccccc2)cc1
inactive: Potency [1] | Potency [2] | Potency [3] | Potency [4] | Potency [5] | Potency [6] | Potency [7]

CCN(N=O)C(N)=O
inactive: Potency [1] | Potency [2] | Potency [3] | Potency [4] | Potency [5] | Potency [6] | Potency [7]

Cc1ccc2c(c1N)C(=O)c1ccccc1C2=O
active: Potency [2] 19.1 µM and 27.3 µM | Potency [4] 48 µM and 54.5 µM | Potency [6] 30.3 µM and 48.6 µM | Potency [7] 4.28 µM and 1.93 µM
inactive: Potency [1] | Potency [3] | Potency [5]

CCN(CC)N=O
inactive: Potency [1] | Potency [2] | Potency [3] | Potency [4] | Potency [5] | Potency [6] | Potency [7]

CC(O)CCO (configuration not stated)
inactive: Potency [1] | Potency [2] | Potency [3] | Potency [4] | Potency [5] | Potency [6] | Potency [7]

CCc1cccc(CC)c1N(COC)C(=O)CCl
inactive: Potency [1] | Potency [3] | Potency [5] | Potency [6]
39.8 µM (active) and inactive: Potency [2]
active: Potency [4] 16.7 µM | Potency [7] 10.5 µM and 1.37 µM

C=CC(=O)OCCO
active: Potency [4] 55.3 µM
inactive: Potency [1] | Potency [2] | Potency [3] | Potency [5] | Potency [6] | Potency [7]

C1=Cc2cccc3cccc1c23
inactive: Potency [1] | Potency [2] | Potency [3] | Potency [4] | Potency [5] | Potency [6] | Potency [7]

Cc1ccc(OP(=O)(Oc2ccc(C)cc2)Oc2ccc(C)cc2)cc1
27.3 µM (active) and inactive: Potency [4]
active: Potency [7] 5.44 µM and 13.7 µM
967 nM (active) and inactive: Potency [3]
inactive: Potency [1] | Potency [2] | Potency [5] | Potency [6]

S=C1NCCN1
inactive: Potency [1] | Potency [2] | Potency [3] | Potency [4] | Potency [5] | Potency [6]

CC(C)(C)c1ccccc1O
inactive: Potency [1] | Potency [2] | Potency [3] | Potency [4] | Potency [5] | Potency [6] | Potency [7]

O=[N+]([O-])c1c(Cl)c(Cl)c(Cl)c(Cl)c1Cl
inactive: Potency [1] | Potency [2] | Potency [3] | Potency [4] | Potency [5] | Potency [6] | Potency [7]

O=[N+]([O-])c1cccc2ccccc12
inactive: Potency [1] | Potency [2] | Potency [3] | Potency [4] | Potency [5] | Potency [6] | Potency [7]

CC(C)C(=O)OCC(C)(C)C(OC(=O)C(C)C)C(C)C (configuration not stated)
inactive: Potency [1] | Potency [2] | Potency [3] | Potency [4] | Potency [5] | Potency [6] | Potency [7]

C=C(C)[C@H]1Cc2c(ccc3c2O[C@@H]2COc4cc(OC)c(OC)cc4[C@@H]2C3=O)O1
inactive: Potency [1] | Potency [3] | Potency [5] | Potency [7]
active: Potency [2] 112 nM and 2.17 µM and 298 nM | Potency [4] 175 nM and 770 nM and 7.5 µM | Potency [6] 39.1 µM and 30.6 µM and 5.31 µM

Oc1cc(Cl)ccc1Cl
inactive: Potency [1] | Potency [2] | Potency [3] | Potency [4] | Potency [5] | Potency [6] | Potency [7]

CC(C)NC(C)C
inactive: Potency [1] | Potency [2] | Potency [3] | Potency [4] | Potency [5] | Potency [6] | Potency [7] | max activation [8] -0.504% | outcome [9] | outcome [10]

Nn1cnnc1
inactive: Potency [1] | Potency [2] | Potency [3] | Potency [4] | Potency [5] | Potency [6] | Potency [7]

O=c1oc2ccccc2c(O)c1C(CC(O)c1ccc(-c2ccc(Br)cc2)cc1)c1ccccc1 (configuration not stated)
inactive: Potency [1] | Potency [2] | Potency [3] | Potency [4] | Potency [5] | Potency [6] | Potency [7] | max activation [8] -5.73% | outcome [9] | outcome [10]

CCN(CC)C(=O)/C(Cl)=C(\C)OP(=O)(OC)OC
inactive and 54.5 µM (active): Potency [7]
inactive: Potency [1] | Potency [2] | Potency [3] | Potency [4] | Potency [5] | Potency [6] | max activation [8] 5.74% | outcome [9]

OCC(O)CO
inactive: Potency [1] | Potency [2] | Potency [3] | Potency [4] | Potency [5] | Potency [6] | Potency [7] | outcome [9] | outcome [10]

Nc1ccc(-c2ccccc2)cc1
active: Potency [7] 28.1 µM and 30.6 µM
inactive: Potency [1] | Potency [2] | Potency [3] | Potency [5] | Potency [6]
56 µM (active) and inactive: Potency [4]

O=C1C=CC(=O)C=C1
inactive: Potency [1] | Potency [2] | Potency [3] | Potency [4] | Potency [5] | Potency [6] | Potency [7]
